BAZ2B block = inhibitors of human BAZ2B bromodomain. AlphaScreen BAZ2B-H3K14Ac peptide displacement. AID 504333. Potency, µM (series often up to 114 µM), inactives show at the highest dose activity change, negative = inhibition, most hits filed as inhibitors. Q9UIF8. hit rate 4.4% among 360,000; further: on the % scale 0 is the no-effect control and ±100 the full control effect; nearly all actives have a fitted effect of over 60% in size
Target sequence (Q9UIF8 whole entry, looked up): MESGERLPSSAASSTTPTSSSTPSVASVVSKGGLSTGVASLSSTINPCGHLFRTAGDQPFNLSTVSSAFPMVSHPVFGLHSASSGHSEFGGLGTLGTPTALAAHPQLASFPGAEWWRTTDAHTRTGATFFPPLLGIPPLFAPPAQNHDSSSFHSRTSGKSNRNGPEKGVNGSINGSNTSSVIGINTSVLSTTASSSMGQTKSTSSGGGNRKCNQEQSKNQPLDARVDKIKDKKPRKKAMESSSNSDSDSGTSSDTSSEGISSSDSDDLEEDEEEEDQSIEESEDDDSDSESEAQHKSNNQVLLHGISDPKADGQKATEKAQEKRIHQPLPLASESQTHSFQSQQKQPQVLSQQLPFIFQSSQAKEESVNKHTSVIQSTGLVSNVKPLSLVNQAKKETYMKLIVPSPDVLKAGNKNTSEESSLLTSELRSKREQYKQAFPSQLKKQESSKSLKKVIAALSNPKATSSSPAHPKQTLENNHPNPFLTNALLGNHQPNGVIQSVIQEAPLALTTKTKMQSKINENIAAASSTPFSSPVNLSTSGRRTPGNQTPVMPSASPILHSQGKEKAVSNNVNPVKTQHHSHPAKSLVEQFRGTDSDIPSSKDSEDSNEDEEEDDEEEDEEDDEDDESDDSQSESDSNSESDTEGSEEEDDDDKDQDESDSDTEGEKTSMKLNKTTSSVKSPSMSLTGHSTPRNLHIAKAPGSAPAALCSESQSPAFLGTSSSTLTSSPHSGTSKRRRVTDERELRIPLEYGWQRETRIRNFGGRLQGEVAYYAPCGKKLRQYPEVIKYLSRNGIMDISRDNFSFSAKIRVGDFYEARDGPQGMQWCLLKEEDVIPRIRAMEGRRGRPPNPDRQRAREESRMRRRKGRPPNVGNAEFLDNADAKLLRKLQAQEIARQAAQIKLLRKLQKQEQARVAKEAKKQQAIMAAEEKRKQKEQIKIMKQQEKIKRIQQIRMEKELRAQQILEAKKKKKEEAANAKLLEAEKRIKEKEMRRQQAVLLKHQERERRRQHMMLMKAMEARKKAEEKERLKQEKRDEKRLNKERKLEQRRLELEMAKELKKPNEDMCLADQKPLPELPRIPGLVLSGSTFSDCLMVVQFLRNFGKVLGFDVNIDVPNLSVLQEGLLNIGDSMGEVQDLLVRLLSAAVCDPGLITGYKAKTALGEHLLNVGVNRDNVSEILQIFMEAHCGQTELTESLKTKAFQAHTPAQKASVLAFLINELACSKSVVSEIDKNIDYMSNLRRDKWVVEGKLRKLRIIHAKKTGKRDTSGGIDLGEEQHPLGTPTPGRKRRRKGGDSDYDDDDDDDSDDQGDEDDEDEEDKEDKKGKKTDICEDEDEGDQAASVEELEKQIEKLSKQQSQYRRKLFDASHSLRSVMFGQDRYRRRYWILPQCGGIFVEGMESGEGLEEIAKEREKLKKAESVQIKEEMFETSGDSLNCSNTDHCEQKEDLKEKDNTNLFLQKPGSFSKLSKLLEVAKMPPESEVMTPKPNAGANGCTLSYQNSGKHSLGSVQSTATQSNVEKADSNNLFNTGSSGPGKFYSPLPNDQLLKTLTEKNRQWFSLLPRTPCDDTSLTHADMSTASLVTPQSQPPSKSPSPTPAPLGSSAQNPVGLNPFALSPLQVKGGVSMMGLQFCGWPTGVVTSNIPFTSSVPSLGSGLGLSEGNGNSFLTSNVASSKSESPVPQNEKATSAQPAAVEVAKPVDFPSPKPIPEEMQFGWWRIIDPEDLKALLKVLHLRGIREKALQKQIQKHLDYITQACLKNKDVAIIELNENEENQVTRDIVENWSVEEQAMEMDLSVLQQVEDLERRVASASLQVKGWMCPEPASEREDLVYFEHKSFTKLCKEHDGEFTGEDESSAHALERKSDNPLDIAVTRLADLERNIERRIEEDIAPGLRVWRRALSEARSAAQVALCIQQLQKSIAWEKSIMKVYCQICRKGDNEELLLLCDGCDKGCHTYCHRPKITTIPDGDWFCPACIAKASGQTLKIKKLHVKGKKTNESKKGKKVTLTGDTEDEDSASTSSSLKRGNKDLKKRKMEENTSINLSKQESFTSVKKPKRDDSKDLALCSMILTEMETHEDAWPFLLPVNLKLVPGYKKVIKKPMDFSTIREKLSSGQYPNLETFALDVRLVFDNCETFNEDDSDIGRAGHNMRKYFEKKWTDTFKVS
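AlphaScreen displacement of biotin-H3(5-23)K14Ac peptide (50 nM final) from BAZ2B (50 nM final) in PBS pH 7.4, 0.01% Tween-20; complex preformed 30 min RT, then compounds (top 110 uM) 30 min RT, beads 20 min dark.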
JMJD2A Tudor inh = inhibitors of human JMJD2A Tudor domain; O75164; AlphaScreen JMJD2A-Tudor / H3K4me3 peptide binding; Potency, µM (highest dose often 114 µM), inactives show top-dose activity change, negative = inhibition, hits mostly inhibitors; hit rate 4.4% among 390,000; AID 504339; further: on the % scale 0 is the no-effect control and ±100 the full control effect; nearly all actives have a fitted effect of over 50% in size
Sfp PPTase inh = inhibitors of Bacillus subtilis Sfp phosphopantetheinyl transferase. Potency, µM, inactives show largest response in the series, negative = inhibition, actives largely listed as inhibitors. hit rate 3.5% among 310,000. AID 1490. Q9F4F7. Biochemical Sfp PPTase activity, qHTS;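 further: the enzyme is Sfp with the accession as filed and its product quenches rhodamine fluorescence; 0% = enzyme reaction without inhibitor and -100% = no enzyme wells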
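Reaction rates are the 30-min fluorescence difference (ex 525, em 598 nm) in wells containing 15 nM Sfp, 5 uM rhodamine-CoA and 12.5 uM BHQ-2-YbbR at pH 7.6 with 10 mM MgCl2.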
G9a block = blocks human histone lysine methyltransferase G9a | Potency, µM (series often up to 102 µM), for the others: top-dose activity, negative = inhibition, hits mostly inhibitors | Q96KQ7 | hit rate 8.8% among 350,000 | AID 504332 | G9a H3K9 monomethylation, AlphaScreen, 2 h; further: on the % scale 0 is the no-effect control and ±100 the full control effect; nearly all actives have a fitted effect of over 75% in size
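Compounds were preincubated with 20 nM G9a for 15 min, after which biotinylated H3K9 peptide (500 nM) and SAM (20 uM) started a 2 h room-temperature reaction. Monomethylated product was quantified by antibody-based AlphaScreen chemiluminescence.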
HP1b binding inh = blocks HP1-beta chromodomain binding to methylated histone tails | P83916 | AlphaScreen HP1-beta / biotin-H3K9me3 peptide binding | Potency, µM (top dose mostly 114 µM), for the others: at the top dose activity change, negative = inhibition, usual class: inhibitors | hit rate 0.56% among 390,000 | AID 540317; further: nearly all actives have a fitted effect of over 70% in size
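AlphaScreen: HP1-beta (50 nM) preformed 30 min with biotin-H3(1-18)K9me3 peptide (50 nM) in PBS pH 7.4, 0.01% Tween-20. Compound added for 30 min at RT, then streptavidin donor/nickel chelate acceptor beads (10 ug/mL) for 30 min.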
Active calls of the source: *; u = inconclusive; x = no result shown; ! = not active in a repeat; [ ] = another dose, or the depositor's remark. Hits are enriched below; roughly 12% of the tested compounds scored in any of these assays. The call rests on the fitted dose curve; in most records, active means well fitted curve in the direction sought with a large enough effect; inconclusive means small, poorly fitted or top-dose-only effect, or another doubt; inactive means no such curve, though single readings can be large; an effect the other way counts as inactive or inconclusive. Potency means the concentration at half of the fitted maximal effect.

SMILES	BAZ2B block	JMJD2A Tudor inh	Sfp PPTase inh	G9a block	HP1b binding inh
O=C(O)CCCCCNS(=O)(=O)c1c(Cl)cccc1Cl	-8.4%	-18.9%	5.5%	-29.1%[12.7 µM]	36.6%
S=C(c1ccc(-c2ccc(Cl)c(Cl)c2)o1)N1CCOCC1	11.2µM*	35.5µM*	15.8µM*	u	u
Cc1ccc2c(ccc(=S)n2C)c1	u	-18.6%	-16.0%	39.8µM*	39.0%
COc1ccc(-c2cc(=O)c3c(OC)c(OC)c(OC)c(OC)c3o2)cc1OC	-22.9%	-21.6%	31.0%	u	19.6%
CC(C)C[C@@H](NC(=O)[C@H](Cc1ccccc1)NC(=O)c1cnccn1)B(O)O	x	x	6.6%	-37.7%[2.33 µM]	x
COc1ccccc1N1C(=O)C2C(c3ccccc3F)NN(C(=O)c3ccc(C)cc3)C2C1=O (configuration not stated)	-3.3%	-16.4%	u	20µM*	35.1%
CCOC(=O)c1c(C)[nH]c(C)c1S(=O)(=O)N(C)CC(=O)Nc1cccc(C)n1	22.0%	-17.1%	7.9%	x	7.7%[57 µM]
Cc1cc(C)c(-c2cc(NC(=O)COC(=O)c3ccc(NC(=O)CC#N)cc3)n(-c3ccccc3)n2)cc1C	0.6%	-19.2%	x	u	5.7%
O=C1CCCN1CCCNCC(=O)N1c2ccccc2Sc2ccccc21	22.4µM*	10µM*	u	u	u
N[C@@H](CO)C(=O)O	x	x	63.1µM*!	x	x
NC(=O)c1ccc(Cc2ncc(C(F)(F)F)cc2Cl)s1	4.3%	-4.3%	-4.9%	-46.3%[59 µM]	47.4%
Cn1c(=O)c(C(=O)COC(=O)c2cc(C(F)(F)F)nc3c(C(F)(F)F)cccc23)c(N)n(CC2CC2)c1=O	-38.7%	x	10.6%	50.1µM*	x
CCOC(=O)C1=CNS(=O)(=O)NC1c1cccc(O)c1 (configuration not stated)	x	-9.4%	x	x	23.1%
O=S(=O)(c1ccc2c(c1)OCCO2)N1C[C@@H]2C[C@H]1CN2S(=O)(=O)c1c(F)cccc1F	x	-3.4%	x	x	85.1%
COc1ccccc1S(=O)Cc1ccc(C(=O)NCc2ccccc2Cl)o1 (configuration not stated)	7.5%	35.5µM*	u	3.55µM*	-10.2%
C=C(C)CCOC(=O)C(CC(=O)O)NCc1ccco1 (configuration not stated)	35.5µM*	35.5µM*	u	11.2µM*	-17.5%
Cc1ccn2c(Nc3ccc(F)cc3)c(-c3ccccn3)nc2c1	14.1µM*	25.1µM*	x	-48.0%[59 µM]	-14.1%
CC(=O)c1c(O)c2cccc3c2n(c1=O)CCC3	-4.3%	-10.1%	-5.7%	14.3%	56.5%
Cc1ccc(S(=O)(=O)c2nnn(CC(=O)Nc3ccccc3C)c2N)cc1C	-17.0%	-15.8%	x	-1.0%[59 µM]	18.7%
CCOC(=O)C1C(c2cc(OC)c(O)c(OC)c2)NC(=S)NC1(O)C(F)(F)F (configuration not stated)	-5.8%	-1.4%	-7.7%	-16.0%[59 µM]	39.7%
COc1ccc(/C=N\NC(=O)c2cc(O)c(O)c(O)c2)cc1COc1ccc(C(=O)OCC(C)C)cc1	56.2µM*	u	u	22.4µM*	-7.1%
CCOC(=O)c1c(NC(=O)c2cccc([N+](=O)[O-])c2C(=O)O)sc2c1CCCC2	4.5%	-25.8%	9.6%	21.2%	57.2%
Cc1ccc(CNC(=O)CCc2c(C)nc3c(-c4ccc(F)cc4)c(C)nn3c2C)cc1	-3.4%	-13.8%	x	0.5%[59 µM]	8.2%
CCCN(CCC)c1ccc(CC(=O)NC(C)Cc2ccccc2)cc1 (configuration not stated)	u	u	-1.8%	10µM*	-36.1%
CCN(CC(=O)NCc1ccc(F)cc1)C(=O)c1ccc(C(=O)c2ccccc2)cc1	u	-14.1%	4.8%	-0.1%	-8.2%
SMILES	BAZ2B block	JMJD2A Tudor inh	Sfp PPTase inh	G9a block	HP1b binding inh
CN(C)c1ccc(NC(=O)CCn2c(=S)oc3ccccc32)cc1	25.1µM*	u	0.9%	u	-1.6%
CCN(CC)c1ccc(NC(=S)NC(=O)c2ccco2)cc1	17.8µM*	28.2µM*	35.5µM*	28.2µM*	44.7µM*
CC(C)CCC(CCN1CCOCC1)c1ccc2c(c1)OCO2 (configuration not stated)	u	3.16µM*	79.4µM*	44.7µM*	-52.0%
Cc1cc2c(c(=O)o1)C(c1ccc([N+](=O)[O-])o1)C(C#N)=C(N)O2 (configuration not stated)	u	-29.9%	u	u	13.0%
CCOC(=O)c1c(C)[nH]c(C=Nc2ccccc2)c1O	u	x	39.8µM*	u	x
CCOC(=O)c1cc(S(=O)(=O)Nc2cc(F)ccc2C)[nH]n1	u	-28.8%	x	17.8µM*	20.0%[57 µM]
C#CCOCCOCCOCCNc1nc(N2CCN(C(=O)Cn3cc(CCCN=C(N)N)nn3)CC2)nc(N2CCN(C(=O)[C@H](CCCCN)n3cc(CCCC)nn3)CC2)n1	79.4µM*	-35.4%	x	-2.2%[2.33 µM]	36.0%
CCCC(=O)NC(c1ccc(C(C)C)cc1)c1ccc2cccnc2c1O (configuration not stated)	-23.0%	-20.5%	8.4%	75.6%	52.8%
Cn1c(O)c(N=Nc2ccccc2)c2ccccc21	-8.2%	-10.6%	50.1µM*	22.4µM*	0.7%
COc1ccc(C(=O)Nc2ccc(C(=O)OCc3cc(=O)n4nc(C5CC5)sc4n3)cc2)cc1	-14.8%	5.6%	x	-6.4%[59 µM]	26.8%
COc1ccc(C)cc1-n1c(SCC(=O)Nc2cc(C)on2)nc2ccccc2c1=O	-26.5%	-21.1%	10.4%	2.8%	25.7%
O=C(CCl)NC(Cc1ccccc1)C(=O)OCC(=O)c1ccc(-c2ccccc2)cc1 (configuration not stated)	x	-16.0%	x	x	24.3%
COc1cccc(C(=O)NCc2nnc(SCC(=O)Nc3nccs3)n2-c2ccccc2)c1	-3.7%	-7.0%	18.5%	5.5%[59 µM]	30.3%
C=C(C)CNC(=S)Nc1sc2c(c1C(=O)OCC)CC(C)(C)OC2	8.9%	u	39.8µM*	14.1µM*	-35.6%
CCOc1cccc2sc(N(CCCN(C)C)C(=O)c3ccc(S(=O)(=O)N(CC)Cc4ccccc4)cc3)nc12	u	31.6µM*	50.1µM*	39.8µM*	-9.3%
COC(=O)CCC(=O)Nc1sc(C)c(C)c1C(N)=O	-15.4%	u	14.1µM*	2.82µM*	u
COc1cc(NS(=O)(=O)c2ccc(NC(=S)NC(=O)c3ccco3)cc2)nc(OC)n1	u	-11.6%	-24.9%	x	9.9%
Cc1ccc(C2C(C#N)=C(N)Oc3c2sc2ccccc32)o1 (configuration not stated)	u	x	56.2µM*	15.8µM*	x
Cc1nc(N2CCN(c3ccccc3O)CC2)c2c(-c3ccccc3)csc2n1	39.8µM*	u	-7.7%	u	u
Cc1cccc(NCC(=O)NNC(=S)Nc2ccccc2)c1	-3.0%	u	26.0%	31.6µM*	-14.8%
CC1(C)CC(Nc2ccc(Nc3ccccc3)cc2)CC(C)(C)N1	35.5µM*	44.7µM*	20µM*	u	u
CCn1cc(/C=C/c2cc[n+](C)cc2)c2ccccc21	u	-3.7%	-8.0%	-24.7%[2.33 µM]	41.9%

Compound activity deposited in PubChem by National Center for Advancing Translational Sciences (NCATS).
